Source: the supplement of paper PMC12350171
Structures can show the parent of a compound that is named as a salt. A number with no mark means an inactive call.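 The calls were made as follows: active = normalised median growth AUC below 0.1 of DMSO control; inactive = AUC 0.1 or higher.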

What follows are compounds tested on S. enterica typhimurium tolC KO (assay: growth AUC normalised to DMSO control (median) (fraction of control); higher = less growth inhibition, active = hit call of the paper). Conditions: 20 µM.
Summary of the method: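 Anaerobic growth was tracked hourly at OD578 for 24 h in 96-well plates of mGAM seeded at OD578 0.01 with each approved-drug library compound at 20 μM and 1% DMSO. Strains had first been passaged twice overnight without oxygen. Three biological replicates were run. The reported median is the area under the curve, calculated by the trapezoidal rule on curves truncated at entry into stationary phase and normalised to vehicle wells on the same plate.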
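Also: active when median AUC fell below 0.1.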

| SMILES | growth AUC normalised to DMSO control |
| --- | --- |
| CN(C)CCOC(c1ccccc1)c1ccccc1 [Diphenhydramine hydrochloride] | 1 |
| COC(=O)C1=C(C#N)NC(C)=C(C(=O)OC(C)C)C1c1cccc([N+](=O)[O-])c1 (configuration not stated) [Nilvadipine] | 0.922 |
| Nc1nc2n[nH]nc2c(=O)[nH]1 [Azaguanine-8] | 1.01 |
| CCN(CC)CCOC(=O)C(Cc1cccc2ccccc12)CC1CCCO1 (configuration not stated) [Nafronyl oxalate] | 0.959 |
| O=c1n(CCCN2CCN(c3cccc(Cl)c3)CC2)nc2ccccn12 [Trazodone hydrochloride] | 0.964 |
| CCCOc1ccc(C(=O)OCCN(CC)CC)cc1N [Proparacaine hydrochloride] | 1.01 |
| CN1CCCN(C(c2ccccc2)c2ccc(Cl)cc2)CC1 (configuration not stated) [Homochlorcyclizine dihydrochloride] | 0.956 |
| CCCCOC(=O)c1ccc(N)cc1 [Butamben] | 1.01 |
| OC(CCN1CCCCC1)(c1ccccc1)c1ccccc1 [Pridinol methanesulfonate salt] | 0.994 |
| CCCNC(C)C(=O)Nc1ccccc1C (configuration not stated) [Prilocaine hydrochloride] | 0.993 |
| COc1cccc2c1C(=O)c1c(O)c3c(c(O)c1C2=O)C[C@@](O)(C(=O)CO)C[C@@H]3O[C@H]1C[C@H](N)[C@H](O)[C@H](C)O1 [Doxorubicin hydrochloride] | 0.0132 (active) |
| CCC(=O)OCC(=O)[C@@]1(OC(=O)CC)[C@H](C)C[C@H]2[C@H]3[C@H]([C@@H](O)C[C@@]21C)[C@@]1(C)C=CC(=O)C=C1C[C@H]3Cl [Alclometasone dipropionate] | 1 |
